# Test results as given in PubChem BioAssay AID1209 (Sanford-Burnham Center for Chemical Genomics, 2008).
# About 810 (0.43%) of roughly 190,000 compounds were called active. Many of the other results were omitted from the sample, so actives are more common in it than they were. Unmarked numbers belong to inactive results. Rule as the data show it: active = inhibition above about 50%; inactive = the rest.
# Molecular target: Mannose-6-phosphate isomerase (Homo sapiens) (UniProt P34949)
# Assay: MPI enzyme activity inhibition – biochemical, fluorescence intensity, coupled assay, primary screen (AID 1209);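 also: plate controls were DMSO vehicle for no effect and wells lacking substrate for full effect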
# Conditions: purified PMI enzyme, at 20 µM, active compounds read high
# Chain of Mannose-6-phosphate isomerase (Homo sapiens) (P34949 whole entry, looked up): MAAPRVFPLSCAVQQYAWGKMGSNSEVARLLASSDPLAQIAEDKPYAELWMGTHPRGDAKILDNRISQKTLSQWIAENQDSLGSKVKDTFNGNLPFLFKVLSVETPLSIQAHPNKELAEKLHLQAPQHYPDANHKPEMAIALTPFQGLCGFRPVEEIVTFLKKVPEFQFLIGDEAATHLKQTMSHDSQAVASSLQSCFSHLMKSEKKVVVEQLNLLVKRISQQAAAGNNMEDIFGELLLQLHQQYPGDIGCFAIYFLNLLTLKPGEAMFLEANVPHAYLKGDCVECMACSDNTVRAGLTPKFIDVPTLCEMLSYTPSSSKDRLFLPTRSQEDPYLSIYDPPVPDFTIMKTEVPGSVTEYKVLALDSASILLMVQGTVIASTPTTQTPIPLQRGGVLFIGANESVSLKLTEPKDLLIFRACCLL
row,Structure (SMILES),inhibition
1,c1cc(Nc2cccc3nccnc23)c2nccnc2c1,28.5%
2,Cc1nc2ccc(NC(=S)NCCCO)cc2nc1C,-27.3%
3,CCC(C(=O)NC1CCCCC1)N(Cc1cccs1)C(=O)c1snc(C(N)=O)c1N (centres undefined),3.9%
4,Cc1ccc(Nc2c(F)c(F)c(F)c(F)c2C(=O)O)cc1,-24%
5,CCn1c(C)nc2cc(C(=O)N/N=C/c3ccccc3C)ccc21,-4.6%
6,Cc1cc2n(n1)SC(Nc1cc(Cl)ccc1Cl)N2 (centres undefined),19.6%
7,N#CC1=C2SCN(Cc3ccco3)CN2C(=O)CC1c1c(F)cccc1Cl (centres undefined),-3.1%
8,CC(C)C(C(=O)OCC(=O)c1cccc([N+](=O)[O-])c1)N1C(=O)[C@@H]2[C@H]3CC[C@H](C3)[C@@H]2C1=O (some centres undefined),21.3%
9,Cn1nnnc1SCc1ccc(C(=O)Nc2ccccc2F)cc1,9%
10,CC(=O)SC(C[N+](=O)[O-])c1cn(C(C)=O)c2ccccc12 (centres undefined),63.1% (active)
11,COC(=O)C1CCN(C(=O)c2ccc(SC)cc2OC)CC1,6.4%
12,CCOC(=O)c1nn(-c2ccccc2)c(=O)c2c(N)scc12,36.2%
13,O=C(CSc1nnnn1-c1ccc(F)cc1)NC1CCCCC1,15.6%
14,O=c1c2ccccc2sn1-c1ccccc1,87.2% (active)
15,CCOc1ccc(-c2[nH]nc3c2C(c2ccc(O)cc2)C(C#N)=C(N)O3)cc1 (centres undefined),27.8%
16,Cc1ccc(C2CC(C(F)(F)F)n3ncc(C(=O)NCc4ccco4)c3N2)cc1 (centres undefined),108% (active)
17,CCCn1nnnc1NCc1ccc(F)cc1,-4.6%
18,Cc1ccc(-n2c(=S)[nH]c3sc4c(c3c2=O)CCc2ccccc2-4)cc1,10.4%
19,Cc1ccc(NC(=O)c2sc(=S)n(-c3cc(C)ccc3F)c2N)cc1,1.4%
20,NS(=O)(=O)c1ccc(CCNC(=O)C2CCC(CNS(=O)(=O)c3ccc(Br)s3)CC2)cc1 (centres undefined),4.5%
21,Cc1ccc2oc(-c3ccccc3C(=O)O)cc(=O)c2c1,-3.3%
22,CCOC(=O)c1c(CN2CCC(C)CC2)oc2ccc(OC)cc12,-3.3%

row,Structure (SMILES),inhibition
1,CCCCCc1nc2c(=O)[nH]c3ccccc3c2o1,102% (active)
2,O=C(COc1ccc(Cl)cc1)NCc1nnc(SCC(=O)N2CCCCCC2)o1,3.1%
3,COCCn1c(C(=O)N2CCCC2)cc2c1C[C@H]1CN(C(=O)c3ccccc3)[C@@](Cc3ccc(F)cc3)(C(=O)OC)[C@@H]21,13.8%
4,NCCCC[C@@H]1NC(=O)[C@H](CCC(=O)O)NC(=O)c2cc([N+](=O)[O-])cc(I)c2OCC[C@@H](C(N)=O)NC1=O,-36.4%
5,COc1ccc(-c2ccc(C(=O)O)o2)c([N+](=O)[O-])c1,73.7% (active)
6,Cc1sc(NC(=O)c2ccccc2)c(C(=O)c2ccccc2)c1C,57.2% (active)
7,CN(C)C(=O)c1nc2ccccc2s1,4.6%
8,O=C(CSc1ccc(-c2ccccn2)nn1)c1ccc([N+](=O)[O-])cc1,3.7%
9,COc1ccc(S(=O)(=O)NN=C2CCCCC2)cc1,-30.4%
10,Cc1ccc2nc3c(c(N)c2c1)CCN3c1ccccc1,0.5%
11,O=C(Oc1ccc(C(=S)N2CCOCC2)cc1)c1ccccc1,3.3%
12,CC(=O)Nc1c(O)c2ccccc2[nH]c1=O,20.2%
13,O=C(O)/C=C/C(=O)Nc1ccccc1C(=O)OCC(=O)c1ccc2c(c1)OCCO2,108% (active)
14,O=C(NCc1cccnc1)NC1(C(F)(F)F)Oc2ccc(Cl)cc2O1 (centres undefined),22.4%
15,COc1ccc(C(=O)Nc2ccc(CN3CCCCC3)cc2)cc1,3%
16,CC1=C(C)/C(=N\OC(=O)/C=C/c2ccccc2)C=CC1=O,7.2%
17,Cc1nccn1CC(=O)N/N=C/c1ccc(O)c(O)c1,64.4% (active)
18,CC1(C)C(=O)C2(CCCCC2)C(=O)OC1c1cccn1-c1ccc([N+](=O)[O-])cc1 (centres undefined),2.5%
19,CC1CCCC/C1=N\NC(=S)Nc1ccccc1 (centres undefined),-33.2%
20,CCN(CC)S(=O)(=O)c1ccc(N2CCCC2)c(NS(=O)(=O)c2ccc(OC)cc2)c1,-1.6%
21,Cc1ccc(-n2nc3c4c(cccc4c2=O)-c2ccccc2-3)cc1,14.2%
22,CCS(=O)(=O)N1CCC(C(=O)NCc2cccnc2)CC1,4.6%

row,Structure (SMILES),inhibition
1,Cc1cc(N/N=C/c2ccc(Cl)cc2Cl)nc(NCc2ccccc2)n1,20.3%
2,COc1ccc([C@H](C)NC[C@H](O)c2ccc(O)c(NC=O)c2)cc1,0.1%
3,OCCCc1ccc(O)c(O)c1,35.2%
4,N#CC1=C2SCN(Cc3ccco3)CN2C(=O)CC1c1ccccc1F (centres undefined),43.7%
5,CC(=O)/C(CN1CCCCC1)=N\O,-6.1%
6,Cc1ccccc1N=Cc1cc2c(cc1[N+](=O)[O-])OCO2,22.6%
7,COc1ccc(OC)c(S(=O)(=O)Nc2cccc(C(C)=O)c2)c1,4.2%
8,CCC(=O)Nc1cccc(-n2nnnc2SCC(=O)N2CCCCC2)c1,-4.2%
9,CCOC(=O)N1CCN(c2cc(NCCO)c([N+](=O)[O-])c3nonc23)CC1,56.2% (active)
10,NC(=O)c1nn(CC(=O)Nc2ccc3c(c2)OCO3)cc1[N+](=O)[O-],0%
11,O=C(CN1CCN(c2ccccc2)CC1)Nc1ccc(-n2cnnn2)cc1,108% (active)
12,CCOC(=O)c1ccc(CC(=O)c2ccc(O)cc2O)o1,-14.1%
13,COc1cc(/C=N/Nc2ccc(C(F)(F)F)cn2)ccc1O,7.1%
14,Cc1ccc(S(=O)(=O)/N=C2/C=C(C3C(=O)CC(C)(C)CC3=O)C(=O)c3ccccc32)cc1,9.6%
15,COc1cc(OC)c(Cl)cc1N,9.7%
16,O=c1[nH]c2cc3c(cc2cc1CN(Cc1cccnc1)C(=S)NCc1ccco1)OCCO3,59.7% (active)
17,COC(=O)c1c(NC(=S)Nc2ccc(F)cc2[N+](=O)[O-])sc2c1CCCCC2,63% (active)
18,CNC[C@H](O)c1cccc(O)c1,-1.6%
19,Oc1ccccc1/C=C/c1noc(-c2ccccc2O)n1,-7%
20,O=S(=O)(O/N=C1\CCCc2ccccc21)c1ccccc1,-1.2%
